Screen size: about 370,000 compounds; about 4,800 (1.3%) were called active. Only a selection was taken, and actives are over-represented in it overall. Unmarked numbers belong to inactive results.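 How the source made its calls: active means inhibition above about 21% made by adding two undisclosed values (limit read from the data); inactive means the rest.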
target: Protein arginine N-methyltransferase 1 (Homo sapiens) (UniProt Q99873); assay: PRMT1 methyltransferase inhibitors, primary screen, biochemical, fluorescence polarization (AID 652257); settings: recombinant PRMT1, activity-based probe fluorescence polarization; at 2.79 µM; stronger effect = higher value
Sequence (Q99873 whole entry, looked up): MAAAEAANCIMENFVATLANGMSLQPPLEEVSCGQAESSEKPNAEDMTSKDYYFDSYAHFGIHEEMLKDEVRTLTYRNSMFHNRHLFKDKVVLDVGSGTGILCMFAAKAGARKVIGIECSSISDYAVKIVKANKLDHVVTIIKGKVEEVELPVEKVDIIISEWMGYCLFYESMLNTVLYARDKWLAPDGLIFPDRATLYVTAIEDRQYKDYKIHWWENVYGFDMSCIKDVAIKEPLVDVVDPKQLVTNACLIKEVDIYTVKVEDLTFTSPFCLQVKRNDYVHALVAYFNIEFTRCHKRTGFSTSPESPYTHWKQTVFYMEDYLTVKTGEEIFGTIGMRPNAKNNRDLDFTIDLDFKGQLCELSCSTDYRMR

| Structure (SMILES) | inhibition |
| --- | --- |
| COCCCNc1nc2c(-c3cccc(C)c3)nnn2c2ccc(Cl)cc12 | 1.2% |
| Cc1cccc(-c2nc3c(c(SCC(=O)N4CCOCC4)n2)CCCC3)c1 | -2.28% |
| Clc1ccc(-n2c(SC/C=C/c3ccccc3)nnc2-c2ccco2)cc1 | 2.59% |
| COC(=O)c1cc(S(=O)(=O)N2CCN(C(=O)C3CCCO3)CC2)cn1C (stereo not given) | -1.95% |
| O=C(CN(c1cc(C(F)(F)F)ccc1Cl)S(=O)(=O)c1ccccc1)NCc1cccnc1 | 0.93% |
| Cn1c(=O)c([N+](=O)[O-])c(Oc2ccccc2)c2ccccc21 | 5.71% |
| O=C(Nc1ccccc1Cl)/C(Cl)=C(\Cl)S(=O)c1ccccc1 (stereo not given) | 80.3% (active) |
| CCN(CC)C(=O)C(C)N1c2cccc3cccc(c23)S1(=O)=O (stereo not given) | -0.89% |
| COC(=O)c1ccc(NCc2cc(O)ccc2O)cc1 | 28.5% (active) |
| COCCNC(=O)Nc1ccc2nc(-c3ccco3)c(-c3ccco3)nc2c1 | 88.9% (active) |
| CC(=O)Nc1cccc(-c2cc(NC=O)c3ncc(-c4ccc(F)c(Cl)c4)n3c2)c1 | 2.68% |
| Oc1ccc(/C=C/c2c(F)cccc2F)c2cccnc12 | -1.47% |
| CC(=O)N1CCc2cc(Br)cc(S(=O)(=O)CCC(=O)Nc3c(C)n(C)n(-c4ccccc4)c3=O)c21 | 4.6% |
| CC(CCN1CCC(C(O)(c2ccccc2)c2ccccc2)CC1)Oc1ccc(Cl)cc1 (stereo not given) | 0.54% |
| Cc1nnc(SC(C(=O)Nc2cc(Cl)cc(Cl)c2)c2ccccc2)[nH]c1=O (stereo not given) | 11.5% |
| O=C(OC12CC3CC(CC(C3)C1)C2)c1ccc(NCc2cc(O)ccc2O)cc1 | 19.5% |
| CC(C)OC(=O)c1cc(NC(=O)C2C3CCC(O3)C2C(=O)O)cc(C(=O)OC(C)C)c1 (stereo not given) | -2.71% |
| O=C(CSc1nc2nccnc2c(=O)n1Cc1cccs1)Nc1ccccc1F | 5% |
| Cc1sc2nc(CSCC(=O)NC3CCCCC3)[nH]c(=O)c2c1C | 22.1% (active) |
| O=C(CC1CCCCC1)NCc1ccco1 | -1.65% |
| COc1cccc(N2C(=O)CC(N3CCN(S(=O)(=O)c4ccccc4)CC3)C2=O)c1 (stereo not given) | 4.31% |
| CCOc1ccc2[nH]c(=O)c(CN(Cc3nnnn3CCc3ccccc3)CC3CCCO3)cc2c1 (stereo not given) | -1.4% |
| Cc1ccc(CNC(=O)CCS(=O)(=O)c2ccc3c(c2)CC(C)N3C(=O)C2CC2)o1 (stereo not given) | 35.6% (active) |

| Structure (SMILES) | inhibition |
| --- | --- |
| CCOC(=O)CSc1nnc(CNc2ccc(F)cc2)o1 | -0.98% |
| Cc1nc2ccc(S(=O)(=O)NCC(=O)NCCN3CCCCC3C)cc2s1 (stereo not given) | -0.17% |
| CCOc1ccc(N(CC(=O)Nc2c(C)n(C)n(-c3ccccc3)c2=O)S(=O)(=O)c2ccc(Cl)s2)cc1 | -5.48% |
| COC(=O)c1ccccc1SC1CC(=O)N(c2cccc(C)c2)C1=O (stereo not given) | 57.3% (active) |
| Cc1ccc(N/N=C2\COC(C)(C)CC2=O)cc1 | -2.4% |
| N#CC1=C(N)Oc2[nH]c(=S)[nH]c(=O)c2C12C(=O)Nc1ccccc12 (stereo not given) | 37.2% (active) |
| CCOC(=O)C1(Cc2cccc(OC)c2)CCCN(C(=O)CCSC)C1 (stereo not given) | 2.68% |
| CCOC(=O)[C@]12CCCC3=C1N(CCC3)C(=O)[C@@H](CC(=O)NCc1cccs1)C2 | 1.5% |
| CCOc1ccc(NC(=O)CSc2nc3c(c(=O)n2-c2ccccc2OC)SCC3)cc1 | 5.66% |
| Cc1nc(SCC(=O)NC2CCCC2)[nH]c(=O)c1C | 1.36% |
| CC(C)N(Cc1nnc(-c2ccccc2Br)o1)C(=O)c1cc(Cl)nc2ccccc12 | -5.25% |
| O=C(NC(Cc1c[nH]c2ccccc12)C(=O)O)/C(=C/c1ccco1)NC(=O)c1ccccc1 (stereo not given) | 25.5% (active) |
| CCCCCN(C(=O)NC(=O)Nc1ccccc1OC)S(C)(=O)=O | 5.33% |
| CC(=O)N(c1ccc2oc(=O)sc2c1)S(=O)(=O)c1ccc(C)cc1 | 86% (active) |
| C/C(=N/Nc1nc(-c2ccccc2)c(CC(=O)O)s1)c1ccccc1 | 23.7% (active) |
| COc1ccccc1NC(=O)COC(=O)COc1ccccc1F | -0.97% |
| COc1ccc(CN2C(=O)C(CC(=O)NCCCCc3ccccc3)CC(C(=O)N3CCOCC3)=C2C)cc1 (stereo not given) | -9.04% |
| CNC(=S)NNC(=O)c1ccc(N(C)C)cc1 | -0.78% |
| Cc1ccccc1NC(=O)COC(=O)c1ccc(Sc2ncn[nH]2)c([N+](=O)[O-])c1 | -0.43% |
| Clc1ccc(C2=CSC3=Nc4cccc5cccc(c45)N23)cc1 | 22.6% (active) |
| Cc1nn(C)cc1N1C(=O)c2cccc3c(N)ccc(c23)C1=O | 165% (active) |
| CCOc1ccc(C(=O)CCC(=O)Nc2ccncc2)cc1 | -2.2% |
| CCCNC(=O)C1(C)CCCN(C(=O)c2oc3ccccc3c2C)C1 (stereo not given) | -2.54% |

| Structure (SMILES) | inhibition |
| --- | --- |
| CCn1c(=O)n2n(c1=O)[C@@]1(C=C3CCCC[C@H]32)N=C(NC(=O)c2ccccc2)N(Cc2ccccc2)[C@H]1Cc1ccccc1 | -0.64% |
| CCOc1ccc(S(=O)(=O)N2CCC(C(=O)NCC(=O)Nc3cccc(Cl)c3C)CC2)cc1 | -4.55% |
| COC(=O)c1c(C)oc2ccc(N(C(=O)Oc3ccccc3)S(=O)(=O)c3ccccc3)cc12 | 1.53% |
| CCOC(=O)[C@]12CCCC=C1N(Cc1ccc(OC)cc1)C(=O)[C@@H]2CC(=O)NCc1cccs1 | 7.82% |
| Clc1cccc2c1C1CC2CCN1Cc1ccccc1 (stereo not given) | -1.44% |
| O=C(N[C@H](C(=O)N1CCC[C@H]1C(=O)NCCc1ccccc1Cl)c1ccccc1)c1ccccc1 | 4.7% |
| COc1ccccc1-c1nnc(NC(=O)c2ccc3ncsc3c2)o1 | 9.47% |
| O=C(NCc1cccnc1)c1cnc2ccccc2n1 | -0.09% |
| O=C1CCC2(CCC(c3ccc(Cl)cc3)CC2)N1CCO (stereo not given) | -4.08% |
| CCN1/C(=C/C(=S)Nc2ccccc2)Sc2ccccc21 | 64.6% (active) |
| Cc1ccc2nc(CN(C)C(=O)[C@@H](Cc3ccccc3)NC(=O)[C@H]3O[C@@H](n4ccc(=O)[nH]c4=O)[C@H](O)[C@@H]3O)[nH]c2c1 | 1.16% |
| CCc1ccc(NC2Nc3cc(C)nn3S2)cc1 (stereo not given) | 30.6% (active) |
| COCCN1C(=O)C(=O)/C(=C(/O)c2ccc(S(=O)(=O)N3CCOCC3)cc2)C1c1ccc(OC)c(OC)c1 (stereo not given) | 4.25% |
| CCOCCn1c(C(C)C)nc2ccccc21 | -1.59% |
| Oc1c(C=Nc2cccc3nsnc23)ccc2ccccc12 | 27.2% (active) |
| CN(Cc1ccc(F)cc1)C(=O)COc1ccc2ccccc2c1 | 6.77% |
| CC1=C(C(=O)N(C)C)CC(CC(=O)NCCN2CCOCC2)C(=O)N1Cc1ccccc1 (stereo not given) | -1.74% |
| COc1ccc(CSc2nnc(SCC(=O)Nc3ccccc3C(F)(F)F)s2)cc1 | -1.07% |
| O=C(Nc1c(-c2ccccc2)nc2c(Br)cc(Br)cn12)c1ccco1 | 0.75% |
| O=C(Nc1ccc(Br)cc1)OCCN1C(=O)CCC12CCC(c1ccccc1)CC2 (stereo not given) | -1.94% |
| CCOc1cnc(C(=O)NNC(=O)c2ccccc2Br)o1 | 0.46% |
| CC(=O)OC1CCC2C3CCC4=C(CC(F)C(=O)C4)C3CCC12C (stereo not given) | -4.66% |
| CCCCN1CCN(C(=O)c2ccc3c(c2)NC(=O)C(C)(C)O3)CC1 | -4.36% |

| Structure (SMILES) | inhibition |
| --- | --- |
| CN(c1ccccc1)S(=O)(=O)c1ccc(C(=O)NCc2cccnc2)cc1 | -4.64% |
| Cc1sc(NC(=O)C2C3CCC(O3)C2C(=O)O)c(C(=O)OC(C)C)c1-c1ccc(Cl)cc1 (stereo not given) | 22.5% (active) |
| COc1ccc(-n2c(SCC(=O)Nc3ccc4c(c3)OCCO4)nnc2-c2ccc(Cl)cc2)cc1 | -2.7% |
| COc1ccc(-n2c(SCC(=O)NC3CCCC3)nnc2-c2ccncc2)cc1 | 4.19% |
| COc1cc(NC(=O)C2=CC(c3ccco3)=NS(=O)(=O)N2C)cc(OC)c1OC | 1.92% |
| CC(C)=C1C2CCC1C1C(=O)N(NC(=O)c3ccco3)C(=O)C21 (stereo not given) | -2.54% |
| COc1cccc2c1OCC(CN1CCN(C3CCCCC3)C(CCO)C1)=C2 (stereo not given) | -3.92% |
| COc1ccccc1S(=O)(=O)c1c(C)cc(C)[nH]c1=O | -5.06% |
| CCN(CC)CCNS(=O)(=O)c1ccc(/C=C/C(=O)O)cc1 | 4.48% |
| CCn1c(=S)sc2c(=O)n(CC(=O)Nc3ccc(OC)cc3)c(C)nc21 | 0.4% |
| O=C(CSc1nc2sc3c(c2c(=O)n1-c1ccccc1)CCCC3)NN=Cc1ccc(OCc2ccccc2)cc1 | 0.97% |
| Cc1sc(NC(=O)c2ccc3ncsc3c2)c(C(N)=O)c1C | 33.8% (active) |
| C[C@H]1CN([C@@H](C)CO)S(=O)(=O)c2ccc(Br)cc2O[C@H]1CN(C)C(=O)c1cnccn1 | -6.2% |
| CC1(c2ccccc2Cl)NC(=O)N(CC(=O)NC(=O)NCc2ccco2)C1=O (stereo not given) | 5.3% |
| Cc1cccc(N(CC(=O)N2CCCC2)S(C)(=O)=O)c1C | 0.79% |
| O=C(c1cc(-c2ccc(Cl)s2)nc2ccccc12)N1CCOCC1 | -5.47% |
| Cn1c(C(=O)NCCCN2CCCCC2)cc2sccc21 | -0.77% |
| COc1ccc2c(c1)N(C)/C(=C1/SC(=S)N(NC(C)=O)C1=O)S2 | -3.82% |
| COc1ccccc1C(=O)CSc1nnc(-c2ccccn2)n1-c1ccccc1 | -1.16% |
| COC(=O)c1cccnc1NC(=S)NC(C)C | -1.9% |
| CCC(CO)Nc1cccc2c1S(=O)(=O)N(Cc1cn(Cc3ccccc3C(F)(F)F)nn1)Cc1ccccc1O2 (stereo not given) | 0.43% |

Source: PubChem BioAssay AID652257 (The Scripps Research Institute Molecular Screening Center, 2013)
